Results from PubChem BioAssay (Tox21).
Results filed as inconclusive are left out. Activity calls are given as the source filed them. Unless noted, the call rests on the fitted dose curve.

Assay: qHTS assay to identify small molecule agonists of the endoplasmic reticulum stress response signaling pathway - cell viability counter screen (AID 1159517);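 further: HeLa cells carrying an ER stress response element beta-lactamase reporter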
Conditions: ESRE-bla HeLa viability, CellTiter-Glo luminescence, 5 h; series mostly up to 61 µM; activity change, negative = cytotoxicity: at the top concentration
Method in brief: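 HeLa cells carrying an ESRE-driven beta-lactamase reporter receive compound for 5 hr at 37 C. Cell viability is then gauged with CellTiter-Glo by luminescence, 30 min at room temperature.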
Further: nearly all actives have a fitted effect of over 50% in size.
On the % scale 0 is the no-effect control and ±100 the full control effect.

| SMILES | activity change, negative = cytotoxicity |
| --- | --- |
| C1COCO1 | -10.8% (inactive) |
| O=S1OCCO1 | 7.74% [at 78.8 µM] (inactive) |
| CNCCCC1c2ccccc2C=Cc2ccccc21 | -0.87% (inactive) |
| NC(=O)Cn1c(=O)cc(CCN2CCN(c3nccc4sccc34)CC2)c2ccc(F)cc21 | 0.866% (inactive) |
| O=C(N/N=C/c1ccc([N+](=O)[O-])o1)c1ccc(O)cc1 | -0.524% (inactive) |
| CC(=O)Nc1ccccc1C | 3.72% [at 78.8 µM] (inactive) |
| O=C(CCCN1CCC(O)(c2ccc(Br)cc2)CC1)c1ccc(F)cc1 | -19.6% (inactive) |
| CCOC(=N)CC(=O)OCC | -6.06% (inactive) |
| Cc1cc(C(=C2C=CC(=Nc3ccc(S(=O)(=O)O)cc3S(=O)(=O)O)C=C2)c2ccc(Nc3ccc(S(=O)(=O)O)cc3)cc2)ccc1N | 9.79% (inactive) |
| CCCCC(CC)C(=O)OCCOCCOCCOCCOC(=O)C(CC)CCCC (stereo not given) | 9.4% (inactive) |
| CN1CCN(CCCN2c3ccccc3Sc3ccc(S(=O)(=O)N(C)C)cc32)CC1 | -2.85% (inactive) |
| CCCCN(CCCC)CCCOC(=O)c1ccc(N)cc1 | 6.18% (inactive) |
| O=C(CCCCCCCCC#CI)Oc1ccccc1 | 2.49% (inactive) |
| CSc1ccc(Oc2ccc(S(N)(=O)=O)cc2CN(C)C)cc1C | 2.71% (inactive) |
| CN(C(=O)C(Cl)Cl)c1ccc(OC(=O)c2ccco2)cc1 | 9.29% (inactive) |
| CC1CN(c2cc3c(cc2F)c(=O)c(C(=O)O)cn3-c2ccc(F)cc2F)CCN1 (stereo not given) | 10.1% [at 6.95 µM] (inactive) |
| CCC(C(=O)OCCOCCN(CC)CC)c1ccccc1 (stereo not given) | -18% (inactive) |
| C[C@@H]1C[C@H]2[C@@H]3CCC4=CC(=O)C=C[C@]4(C)[C@@]3(F)[C@@H](O)C[C@]2(C)[C@@]1(O)C(=O)CO | -16.4% [at 78.8 µM] (inactive) |
| CCCCCCCCCCCC(=O)[O][Sn]([CH2]CCC)([CH2]CCC)[O]C(=O)CCCCCCCCCCC | -22.8% (inactive) |
| COC(=O)[C@@H]1CC2=CC(=O)CC[C@]2(C)[C@@]23O[C@@H]2C[C@@]2(C)[C@@H](CC[C@@]24CCC(=O)O4)[C@H]13 | 0.885% (inactive) |

| SMILES | activity change, negative = cytotoxicity |
| --- | --- |
| CC1CC(O)CC(C)(C)C1 (stereo not given) | -5.51% (inactive) |
| CCOC(=O)/C=C/C(=O)O | -4.02% (inactive) |
| CO/N=C1\CN(c2nc3c(cc2F)c(=O)c(C(=O)O)cn3C2CC2)CC1CN (stereo not given) | -4.78% (inactive) |
| C=CC(=O)NCOCC(C)C | -16.8% (inactive) |
| O=C(O)c1c(O)c(-c2ccccc2)nc2ccccc12 | 0.423% (inactive) |
| CC(CCO)CCc1ccccc1 (stereo not given) | 6.44% (inactive) |
| COc1ccc(CCC(=O)c2c(O)cc(O[C@@H]3O[C@H](CO)[C@@H](O)[C@H](O)[C@H]3O[C@@H]3O[C@@H](C)[C@H](O)[C@@H](O)[C@H]3O)cc2O)cc1O | -2.31% (inactive) |
| COc1ccc(C(=O)c2cccc(O)c2)c(OC)c1 | 1.37% (inactive) |
| N#C/C(=C1/SC[C@@H](c2ccc(Cl)cc2Cl)S1)n1ccnc1 | -13.5% (inactive) |
| Cc1cc(O)c2c(O)c3c(O)cccc3cc2c1 | -4.4% (inactive) |
| CCC(C)(C)C1CCC(O)CC1 (stereo not given) | 11.6% (inactive) |
| Cc1ccccc1N1C(=O)c2cc(S(N)(=O)=O)c(Cl)cc2NC1C (stereo not given) | 22.1% (inactive) |
| C/C=C(\C)C(=O)OCCC(C)CCC=C(C)C (stereo not given) | 10.5% (inactive) |
| O=C(O)c1cccc(O)c1 | 8.56% [at 78.8 µM] (inactive) |
| COc1cc2c(N3CCN(C(=O)Nc4ccc(OC(C)C)cc4)CC3)ncnc2cc1OCCCN1CCCCC1 | -0.465% (inactive) |
| CCOC(=O)c1ccccc1C | 3.31% (inactive) |
| CCCCCC=CCC=CCCCCCCCC(=O)OCC | -20.2% (inactive) |
| C[N+](C)(C)CCOC(N)=O | 7.42% (inactive) |
| CCCCC(=O)O[C@]1(C(=O)CO)CC[C@H]2[C@@H]3CCC4=CC(=O)CC[C@]4(C)[C@H]3[C@@H](O)C[C@@]21C | -16.1% (inactive) |
| C=CCNc1nc(NCC=C)nc(N2CCN(C(c3ccc(F)cc3)c3ccc(F)cc3)CC2)n1 | 25.3% (inactive) |

Assay: qHTS assay to identify small molecule antagonists of the retinoid-related orphan receptor gamma (ROR-gamma) signaling pathway - cell viability counter screen (AID 1159520; active means well fitted cell-killing curve with a large enough effect in the repeat runs; further: potency means the concentration at half of the fitted maximal effect)
Conditions: Tet-on RORgamma CHO cells viability, ATP luminescence, 16 h; series mostly up to 92.4 µM; activity, negative = cytotoxicity: at the top concentration
Method in brief: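 Cytotoxicity was read from cellular ATP (CellTiter-Glo luminescence) after 16 hr at 37 C with 1 uM doxycycline induction. The inducer was added 2 hr after compound transfer to Tet-on ROR gamma CHO cells.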

| SMILES | activity, negative = cytotoxicity | Potency |
| --- | --- | --- |
| C1COCO1 | 3.28% (inactive) |  |
| O=S1OCCO1 | 5.18% (inactive) |  |
| CNCCCC1c2ccccc2C=Cc2ccccc21 | -11.2% [at 42.5 µM] (inactive) |  |
| NC(=O)Cn1c(=O)cc(CCN2CCN(c3nccc4sccc34)CC2)c2ccc(F)cc21 | -10.4% (inactive) |  |
| O=C(N/N=C/c1ccc([N+](=O)[O-])o1)c1ccc(O)cc1 | -6.17% [at 42.5 µM] (inactive) |  |
| CC(=O)Nc1ccccc1C | 0.642% (inactive) |  |
| O=C(CCCN1CCC(O)(c2ccc(Br)cc2)CC1)c1ccc(F)cc1 | -9.85% [at 42.5 µM] (inactive) |  |
| CCOC(=N)CC(=O)OCC | -7.87% (inactive) |  |
| Cc1cc(C(=C2C=CC(=Nc3ccc(S(=O)(=O)O)cc3S(=O)(=O)O)C=C2)c2ccc(Nc3ccc(S(=O)(=O)O)cc3)cc2)ccc1N | -3.06% [at 42.5 µM] (inactive) |  |
| CCCCC(CC)C(=O)OCCOCCOCCOCCOC(=O)C(CC)CCCC (stereo not given) | -0.639% (inactive) |  |
| CN1CCN(CCCN2c3ccccc3Sc3ccc(S(=O)(=O)N(C)C)cc32)CC1 | -12.9% [at 42.5 µM] (inactive) |  |
| CCCCN(CCCC)CCCOC(=O)c1ccc(N)cc1 | 3.42% [at 42.5 µM] (inactive) |  |
| O=C(CCCCCCCCC#CI)Oc1ccccc1 | -6.42% [at 42.5 µM] (inactive) |  |
| CSc1ccc(Oc2ccc(S(N)(=O)=O)cc2CN(C)C)cc1C | -1.76% (inactive) |  |
| CN(C(=O)C(Cl)Cl)c1ccc(OC(=O)c2ccco2)cc1 | -2.87% [at 42.5 µM] (inactive) |  |
| CC1CN(c2cc3c(cc2F)c(=O)c(C(=O)O)cn3-c2ccc(F)cc2F)CCN1 (stereo not given) | 3.27% [at 8.39 µM] (inactive) |  |
| CCC(C(=O)OCCOCCN(CC)CC)c1ccccc1 (stereo not given) | 1.3% [at 42.5 µM] (inactive) |  |
| C[C@@H]1C[C@H]2[C@@H]3CCC4=CC(=O)C=C[C@]4(C)[C@@]3(F)[C@@H](O)C[C@]2(C)[C@@]1(O)C(=O)CO | 9.75% (inactive) |  |
| CCCCCCCCCCCC(=O)[O][Sn]([CH2]CCC)([CH2]CCC)[O]C(=O)CCCCCCCCCCC |  | 13.3 µM (active) |
| COC(=O)[C@@H]1CC2=CC(=O)CC[C@]2(C)[C@@]23O[C@@H]2C[C@@]2(C)[C@@H](CC[C@@]24CCC(=O)O4)[C@H]13 | 0.82% [at 42.5 µM] (inactive) |  |

| SMILES | activity, negative = cytotoxicity | Potency |
| --- | --- | --- |
| CC1CC(O)CC(C)(C)C1 (stereo not given) | -3.73% (inactive) |  |
| CCOC(=O)/C=C/C(=O)O | -11.8% (inactive) |  |
| CO/N=C1\CN(c2nc3c(cc2F)c(=O)c(C(=O)O)cn3C2CC2)CC1CN (stereo not given) | 0.0876% [at 42.5 µM] (inactive) |  |
| C=CC(=O)NCOCC(C)C | -8.05% (inactive) |  |
| O=C(O)c1c(O)c(-c2ccccc2)nc2ccccc12 | 0.0338% [at 42.5 µM] (inactive) |  |
| CC(CCO)CCc1ccccc1 (stereo not given) | -11.7% (inactive) |  |
| COc1ccc(CCC(=O)c2c(O)cc(O[C@@H]3O[C@H](CO)[C@@H](O)[C@H](O)[C@H]3O[C@@H]3O[C@@H](C)[C@H](O)[C@@H](O)[C@H]3O)cc2O)cc1O | 0.229% (inactive) |  |
| COc1ccc(C(=O)c2cccc(O)c2)c(OC)c1 | -0.748% (inactive) |  |
| N#C/C(=C1/SC[C@@H](c2ccc(Cl)cc2Cl)S1)n1ccnc1 | -8.68% [at 42.5 µM] (inactive) |  |
| Cc1cc(O)c2c(O)c3c(O)cccc3cc2c1 | -9.32% [at 42.5 µM] (inactive) |  |
| CCC(C)(C)C1CCC(O)CC1 (stereo not given) | -11.9% (inactive) |  |
| Cc1ccccc1N1C(=O)c2cc(S(N)(=O)=O)c(Cl)cc2NC1C (stereo not given) | 1.39% [at 42.5 µM] (inactive) |  |
| C/C=C(\C)C(=O)OCCC(C)CCC=C(C)C (stereo not given) | 1.36% (inactive) |  |
| O=C(O)c1cccc(O)c1 | 5.7% (inactive) |  |
| COc1cc2c(N3CCN(C(=O)Nc4ccc(OC(C)C)cc4)CC3)ncnc2cc1OCCCN1CCCCC1 | -11.5% [at 42.5 µM] (inactive) |  |
| CCOC(=O)c1ccccc1C | -4.79% (inactive) |  |
| CCCCCC=CCC=CCCCCCCCC(=O)OCC | -3.39% [at 42.5 µM] (inactive) |  |
| C[N+](C)(C)CCOC(N)=O | 1.8% [at 42.5 µM] (inactive) |  |
| CCCCC(=O)O[C@]1(C(=O)CO)CC[C@H]2[C@@H]3CCC4=CC(=O)CC[C@]4(C)[C@H]3[C@@H](O)C[C@@]21C | -1.47% [at 42.5 µM] (inactive) |  |
| C=CCNc1nc(NCC=C)nc(N2CCN(C(c3ccc(F)cc3)c3ccc(F)cc3)CC2)n1 | -13% [at 42.5 µM] (inactive) |  |
